The text below walks through data of PubChem BioAssay (NCI).

About 83,000 compounds went through this panel and 20% of them were active in at least one assay; those are over-represented in the sample as a whole.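 The test compound was applied at a single concentration to cells in 96-well plates for 48 hours, and percent growth was recorded.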 Unmarked numbers belong to inactive results. The source made the active and inactive calls. Rule for the calls: active = growth percent below 10; inactive = the rest.

Test systems include NCI-H23 lung; NCI-H226 lung; NCI-H322M lung; HOP-62 NSCLC; NCI-H460 lung; HOP-92 NSCLC; NCI-H522 lung; A549/ATCC NSCLC; 786-0 renal; COLO 205 colon; DU-145 prostate; K-562 leukemia; MALME-3M melanoma; MDA-MB-231 breast; RXF 393 renal; SF-268 CNS; SF-295 CNS; SF-539 CNS; UACC-257 melanoma; M14 melanoma.
Holding throughout (experiment): NCI-60 one-dose screen, 48 h (100 = growth as untreated, 0 = no growth, -100 = all killed)
What all share (details): 10 µM unless noted

As to `COc1ccc(C2=C(c3cn(C)c4ccccc34)C(=O)OC2)cc1OC`, the growth is 54.6% with NCI-H23 lung; 70.3% in the experiment with NCI-H226 lung; 65.5% in the experiment on NCI-H322M lung; 31.5% in the experiment on HOP-62 NSCLC; 29.6% in the experiment on NCI-H460 lung; 16.4% with HOP-92 NSCLC. For the same molecule, the growth in the experiment on NCI-H522 lung is 13.3%; in the experiment on A549/ATCC NSCLC it was 42.3%; with 786-0 renal, 41.2%; with COLO 205 colon, 12.6%; in the experiment on DU-145 prostate, 48.7%; in the experiment with K-562 leukemia, 18%. The growth with MALME-3M melanoma was 35.4%; in the experiment on MDA-MB-231 breast, 49.8%; in the experiment with RXF 393 renal, -7.01% (active); in the experiment on SF-268 CNS it was 52.1%; with SF-295 CNS, 23%; with SF-539 CNS, -12.2% (active). For the same molecule, the results for the growth in the experiment on UACC-257 melanoma and in the experiment on M14 melanoma were 79.7% and 50%, respectively.

On to `CCN(CC)c1ccc2cc(C(Nc3ccc(Br)c(C(F)(F)F)c3)c3nnnn3C(C)(C)C)c(=O)oc2c1` (stereo not given), for which the growth in the experiment with NCI-H23 lung is 100%; in the experiment on NCI-H226 lung it was 86.1%; in the experiment on NCI-H322M lung, 99.6%; with HOP-62 NSCLC, 94%; in the experiment with NCI-H460 lung, 91.9%; in the experiment on HOP-92 NSCLC, 87.5%. Moreover, the growth was 77.9% in the experiment with NCI-H522 lung; 86.3% in the experiment on A549/ATCC NSCLC; 99.8% in the experiment with 786-0 renal; 101% in the experiment with COLO 205 colon; 103% with DU-145 prostate; 88.2% with K-562 leukemia. Further, the growth in the experiment with MALME-3M melanoma was 88%; in the experiment with MDA-MB-231 breast, 86.9%; in the experiment with RXF 393 renal, 82.9%; with SF-268 CNS, 85.3%; with SF-295 CNS, 103%; in the experiment on SF-539 CNS, 101%. Besides, the results for the growth in the experiment with UACC-257 melanoma and in the experiment with M14 melanoma were 93.3% and 103%, respectively.

Turning to `CCOC(=O)C(c1ccccc1)N1C(=O)c2ccccc2C1=O` (stereo not given), the growth is 87.2% in the experiment with NCI-H23 lung; 106% in the experiment with NCI-H226 lung; 96.2% in the experiment with NCI-H322M lung; 95.8% in the experiment with HOP-62 NSCLC; 100% in the experiment on NCI-H460 lung; 82% with HOP-92 NSCLC. Also, the growth in the experiment on NCI-H522 lung is 96.8%; in the experiment on A549/ATCC NSCLC, 97.6%; with 786-0 renal, 102%; in the experiment on COLO 205 colon it was 98.5%; in the experiment with DU-145 prostate, 107%; in the experiment with K-562 leukemia, 114%. Further, the growth in the experiment with MALME-3M melanoma is 94.9%; in the experiment with MDA-MB-231 breast, 103%; in the experiment with RXF 393 renal it was 105%; with SF-268 CNS, 99.7%; with SF-295 CNS it was 100%; in the experiment on SF-539 CNS, 97.9%. For the same molecule, the results for the growth in the experiment with UACC-257 melanoma and with M14 melanoma were 91.9% and 96.7%, respectively.

With `CCOC(=O)c1nn(C2CCCCO2)c2ccc(NC(=O)CN3CCCC3)cc12` (stereo not given), the growth was 110% with NCI-H23 lung; 110% with NCI-H226 lung; 89.7% in the experiment with NCI-H322M lung; 92.7% in the experiment on HOP-62 NSCLC; 100% in the experiment with NCI-H460 lung; 106% in the experiment with HOP-92 NSCLC. Moreover, the growth in the experiment on NCI-H522 lung was 97.9%; in the experiment on A549/ATCC NSCLC it was 100%; in the experiment with 786-0 renal, 93.3%; in the experiment on COLO 205 colon it was 126%; in the experiment on DU-145 prostate it was 104%; with K-562 leukemia, 100%. Further, the growth in the experiment with MALME-3M melanoma is 102%; in the experiment on MDA-MB-231 breast, 104%; in the experiment on RXF 393 renal, 133%; in the experiment on SF-268 CNS, 93%; in the experiment with SF-295 CNS it was 98.5%; with SF-539 CNS, 95.7%. In addition, the figures for the growth in the experiment with UACC-257 melanoma and with M14 melanoma were 91.3% and 98.2%, respectively.

Regarding `CCN(CC)CCCOc1ccc2c(c1)O/C(=C\c1cccc(OC)c1)C2=O`, the growth in the experiment with NCI-H23 lung is 83.9%; in the experiment on NCI-H226 lung it was 87.8%; with NCI-H322M lung, 89.8%; in the experiment with HOP-62 NSCLC it was 104%; in the experiment with NCI-H460 lung, 87.2%; with HOP-92 NSCLC, 84.3%. Besides, the growth was 98.8% in the experiment with NCI-H522 lung; 93.5% with A549/ATCC NSCLC; 93.8% with 786-0 renal; 94.7% in the experiment with COLO 205 colon; 86.8% with DU-145 prostate; 21.5% with K-562 leukemia. The growth was 90.5% in the experiment with MALME-3M melanoma; 87.1% in the experiment with MDA-MB-231 breast; 85.6% in the experiment on RXF 393 renal; 86.1% in the experiment on SF-268 CNS; 93.4% in the experiment with SF-295 CNS; 86.7% in the experiment on SF-539 CNS. Further, the growth was 100% in the experiment on UACC-257 melanoma and 92.6% in the experiment with M14 melanoma.

As to `CC(=O)OC[C@]12CC[C@@H]([C@@H](C)C(N)=O)[C@@H]1[C@H]1CC[C@@H]3[C@@]4(C)CC[C@H](OC(C)=O)C(C)(C)[C@@H]4CC[C@@]3(C)[C@]1(C)CC2`, the growth in the experiment with NCI-H23 lung was -40.3% [100 µM] (active); with NCI-H226 lung, -58.5% [100 µM] (active); in the experiment with NCI-H322M lung, -78.2% [100 µM] (active); in the experiment on HOP-62 NSCLC, -73% [100 µM] (active); in the experiment on NCI-H460 lung, -61.8% [100 µM] (active); in the experiment on HOP-92 NSCLC, -83.1% [100 µM] (active). The growth was -61.1% [100 µM] (active) in the experiment with NCI-H522 lung; 9.89% [100 µM] (active) in the experiment with A549/ATCC NSCLC; -74% [100 µM] (active) in the experiment with 786-0 renal; -53% [100 µM] (active) in the experiment on COLO 205 colon; -69.9% [100 µM] (active) in the experiment on DU-145 prostate; 3.1% [100 µM] (active) with K-562 leukemia. For the same molecule, the growth in the experiment with MALME-3M melanoma was -89% [100 µM] (active); in the experiment with MDA-MB-231 breast, -88.6% [100 µM] (active); in the experiment with RXF 393 renal, -64.9% [100 µM] (active); in the experiment on SF-268 CNS, -61% [100 µM] (active); with SF-295 CNS, -50.8% [100 µM] (active); in the experiment with SF-539 CNS it was -83.9% [100 µM] (active). Besides, the figures for the growth with UACC-257 melanoma and in the experiment on M14 melanoma were -46.2% [100 µM] (active) and -44.3% [100 µM] (active), respectively.

In the case of `O=C(NCc1ccc(Cn2c(=O)sn(-c3ccccc3)c2=O)cc1)OCc1ccc2c(Br)cc(Br)c(O)c2n1`, the growth was -47.2% (active) with NCI-H23 lung; -25.8% (active) with NCI-H226 lung; 43.1% in the experiment with NCI-H322M lung; -48.4% (active) in the experiment with HOP-62 NSCLC; -21% (active) in the experiment with NCI-H460 lung; -58.7% (active) with HOP-92 NSCLC. Moreover, the growth in the experiment with NCI-H522 lung is -47.1% (active); in the experiment on A549/ATCC NSCLC, -52.3% (active); with 786-0 renal, -78.7% (active); in the experiment with COLO 205 colon it was -75.6% (active); in the experiment with DU-145 prostate, -89.6% (active); in the experiment with K-562 leukemia it was 5.05% (active). The growth in the experiment with MALME-3M melanoma was -76.7% (active); with MDA-MB-231 breast, -53.4% (active); in the experiment on RXF 393 renal, -90.9% (active); in the experiment with SF-268 CNS it was -59.9% (active); in the experiment with SF-295 CNS, 9.81% (active); in the experiment with SF-539 CNS it was -93.6% (active). Further, the growth with UACC-257 melanoma was -17.2% (active); in the experiment on M14 melanoma it was -62.6% (active).

Turning to `COc1ccc(-c2ccc(NNC(=O)c3ccc(F)cc3)nn2)cc1OC`, the growth in the experiment with NCI-H23 lung was 83.7%; in the experiment with NCI-H226 lung it was 70%; with NCI-H322M lung, 72.2%; in the experiment with HOP-62 NSCLC, 57.6%; in the experiment on NCI-H460 lung, 93.2%; in the experiment on HOP-92 NSCLC it was 8.49% (active). Besides, the growth with NCI-H522 lung was 72.8%; in the experiment on A549/ATCC NSCLC, 72.4%; with 786-0 renal, 63.4%; with COLO 205 colon, 75.6%; in the experiment with DU-145 prostate, 65.6%; in the experiment with K-562 leukemia it was 55%. For the same molecule, the growth in the experiment on MALME-3M melanoma was 98.8%; in the experiment on MDA-MB-231 breast it was 36.2%; in the experiment with RXF 393 renal, 19.5%; in the experiment with SF-268 CNS, 58.2%; in the experiment with SF-295 CNS it was 84.7%; in the experiment with SF-539 CNS it was 65.8%. In addition, the growth in the experiment with UACC-257 melanoma is 102%; with M14 melanoma, 100%.
